DT40 TDP1 no CPT: qHTS for Inhibitors of human tyrosyl-DNA phosphodiesterase 1 (TDP1): qHTS in cells in absence of CPT. DT40 Tdp1-/- hTDP1 cells, no CPT, ATP luminescence, 48 h. Potency, µM (titrated, usually from 46.2 µM), inactives show at the highest dose activity change, negative = growth inhibition, hits mostly inhibitors. 420,000 tested, 15% active. AID 686978, 2013; also: potency is read from the fitted curve at half-maximal effect; nearly all actives have a fitted effect of over 55% in size
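Growth of hTDP1-complemented DT40 Tdp1-knockout cells is measured by ATP luminescence after at least 48 hr compound exposure at 37 °C, with DMSO substituting for the 20 nM CPT used in the parallel screen.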
HT1080 IDH1KD tx: HT-1080 IDH1 knockdown cell toxicity (counter line); Potency, µM (top dose mostly 46.1 µM), for the others: at the highest dose activity, negative = toxicity, most hits filed as cytotoxic; 360,000 tested, 2% active; AID 686971; HT-1080 IDH1 knockdown viability, ATP luminescence, 48 h;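 also: potency is read from the fitted curve at half-maximal effect; 0% = DMSO wells and -100% = cell-free medium wells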
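In this qHTS, HT-1080 cells depleted of IDH1 are exposed for 48 h at 37 °C to compound titrations. Toxicity is scored from CellTiter-Glo luminescence, with DMSO as full viability and medium alone as none.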
DT40 TDP1 CPT: growth inhibition of DT40 Tdp1-/-;hTDP1 cells with camptothecin (screen for TDP1 inhibitors); Potency, µM (series often up to 46.2 µM), for the others: top-dose activity change, negative = growth inhibition, hits mostly inhibitors; chicken DT40 Tdp1-/-;hTDP1 cells + 20 nM CPT, ATP luminescence, 48 h; 420,000 tested, 12% active; also: potency is read from the fitted curve at half-maximal effect; nearly all actives have a fitted effect of over 55% in size
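Chicken DT40 Tdp1-/- cells stably complemented with human TDP1 were seeded at 400 cells/well in medium containing 20 nM camptothecin, exposed to pin-transferred compounds, and grown at 37 °C for at least 48 hr. Viability was read as ATP luminescence.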
IL1B secr inh: inflammasome signaling inhibition, IL-1 beta readout. THP-1 LPS/ATP IL-1B secretion, AlphaLISA, 16 h; active compounds read low. activity change, % at 57.5 µM. 360,000 tested, 4.7% active. AID 743279; in the data active = activity change below about -50%; inconclusive = mostly about -30% to -49%
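THP-1 cells pretreated 1 hr with compounds (up to 57.5 uM final), then stimulated with LPS (250 ng/mL final) plus ATP (1.25 mM final); secreted IL-1B measured by AlphaLISA after 16 hr, decreased signal indicating inhibition.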
HT1080-NT tox: kills 2HG-producing HT-1080-NT fibrosarcoma cells. 360,000 tested, 1.6% active. HT-1080-NT fibrosarcoma viability, CellTiter-Glo ATP luminescence, 48 h. AID 686970. Potency, µM (series often up to 46.1 µM), for the others: top-dose activity, negative = less viability, hits mostly cytotoxic;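 also: NT is the 2HG producing partner of a matched IDH1 knockdown line; potency is read from the fitted curve at half-maximal effect; 0% = DMSO-treated cells and -100% = media-only wells without cells; nearly all actives have a fitted effect of over 55% in size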
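Read-out is CellTiter-Glo luminescence after 10 minutes at room temperature, following 48 hours' compound treatment of HT-1080-NT cells (750 cells/well, RPMI, 5% FBS, 37 degrees C).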
ELG1 DNA repair: ELG1-dependent DNA repair inhibition | HEK293T ELG1-luciferase reporter, luminescence, 16 h; DNA damage induced by 5-fluorouridine | Potency, µM (doses to about 46.1 µM), without a hit: top-dose activity change, negative = inhibition, hits mostly inhibitors | 330,000 tested, 2.3% active; also: potency is read from the fitted curve at half-maximal effect; nearly all actives have a fitted effect of over 55% in size
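Step one: seed 2,000 cells per well. Step two: pin-transfer compound or DMSO alongside 5-fluorouridine. Step three: incubate 16 hr, 37 °C, 5% CO2. Step four: add ONE-Glo, wait 30 min, read luminescence.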
Starred values were filed as active, the others as inactive; ? = inconclusive; nt = no result given; [ ] = dose if it differs, or a comment. This is a sample that favours compounds with a hit; in the whole collection about 19% have one here. Unless noted, calls follow the shape of the dose curve; as a rule, active = well fitted curve in the direction sought with a large enough effect; inconclusive = small, poorly fitted or top-dose-only effect, or another doubt; inactive = no such curve, though single readings can be large; an effect the other way counts as inactive or inconclusive. Unless noted, % is scaled to controls: 0 for no effect and ±100 for the full control effect.

SMILES | DT40 TDP1 no CPT | HT1080 IDH1KD tx | DT40 TDP1 CPT | IL1B secr inh | HT1080-NT tox | ELG1 DNA repair
CCOC(=O)C[C@H]1c2cc(C(F)(F)F)ccc2S(=O)(=O)N1Cc1ccccc1 | ? | 1% | ? | 34 | 16% | nt
Cc1ccc(C2=CC(c3ccccc3)n3ncnc3N2)cc1 (configuration not stated) | ? | 17% | ? | -18 | 17% | nt
Cc1ccc(S(=O)(=O)N2CCN(C(=O)COC(=O)/C=C/c3ccc(OC(F)F)cc3)CC2)cc1 | 21µM* | 0% | ? | -11 | -7% | nt
CCC(C)NC(=O)CCc1nnc2ccc(N3CCC(C)CC3)nn12 (configuration not stated) | 1% | 12% | -5% | -8 | 17% | 0%
CCOC(=O)c1c(C(C)(C)C)oc2ccc(O)cc12 | 23µM* | ? | 21µM* | 8 | ? | ?
COc1cc2c(cc1OC)CN(C(=O)CCNC(=O)c1ccc(Br)cc1)CC2 | -7% | 1% | ? | 5 | 3% | 13%
CN(c1ccccc1)S(=O)(=O)c1cccc(C(=O)Nc2ccc3c(c2)CCC3)c1 | 2.6µM* | -1% | 5.2µM* | 0 | -1% | 15µM*
Cc1ccccc1Nc1c(-c2cccnc2)nc2ccc(Br)cn12 | ? | 0% | 15µM* | ? | -1% | 7%
COC(=O)c1ccc(NC(=S)NCCC2=CCCCC2)cc1 | -23% | ? | -12% | 59 | ? | 6%
Cc1cc(C)nc(NCc2ccc(Cl)cc2)n1 | -19% | -1% | -1% | -7 | -16% | 0%
COc1ccc(N(CC(=O)N2CCc3ccccc32)S(=O)(=O)c2c(C)nn(C)c2C)cc1 | ? | -10% | ? | -17 | -2% | -8%
CCCN(CCC)CCCNC(=O)c1cc2cc3ccc(OC)cc3nc2o1 | -22% | -14% | ? | -78* | ? | 2%
CCCCn1[nH]c(-c2ccccc2)cc1=O | 18µM* | -7% | ? | 0 | -5% | -9%
COc1ccccc1CNC(=O)COc1cc(=O)n(C)c2ccccc12 | ? | nt | -28% | nt | nt | nt
Cc1cccc(NC(=O)c2cccc(N3C(=O)C4C5C=CC(C6CC56)C4C3=O)c2)c1 (configuration not stated) | 15µM* | -17% | ? | -23 | -5% | ?
Cc1cccc(N(C)C(=O)CN(C)S(=O)(=O)c2ccc3[nH]c4c(c3c2)CCCC4)c1 | ? | nt | 23µM* | nt | nt | nt
Cc1nn(Cc2ccc([N+](=O)[O-])cc2)c(=O)n1-c1ccccc1Cl | -16% | -2% | 1% | 16 | 4% | -4%
Cc1ccccc1S(=O)Cc1ccc(C(=O)N2CCN(C3CCCCC3)CC2)o1 (configuration not stated) | ? | -11% | -25% | -25 | -3% | nt
Cc1ccc(S(=O)(=O)N(CC(=O)N2CCc3ccccc3C2)c2ccc(C)c(C)c2)cc1 | 18µM* | nt | 16µM* | nt | nt | nt
CC1(C)CC(=O)C=C(C(=O)NC2CCCc3c2cnn3-c2cc(F)cc(F)c2)O1 (configuration not stated) | ? | 10% | ? | 4 | 9% | 16%
Cc1ccc(S(=O)(=O)N2CCC(=O)N([C@H](COC(=O)Nc3ccccc3)Cc3ccccc3)CC2)cc1 | 18µM* | 3% | ? | -10 | -11% | nt
Cc1[nH]c2ccccc2c1CCN(Cc1cccnc1)C(=S)NC(C)(C)C | ? | 9% | -26% | -3 | 0% | 12%
O=C(OCC(=O)N1CCc2ccccc21)[C@@H]1CC(O)CN1S(=O)(=O)c1ccccc1[N+](=O)[O-] (some centres not stated) | 18µM* | 11% | 21µM* | -15 | -1% | -3%
O=C(c1cc(-c2ccncc2)nc2ccccc12)N1CCN(c2ccccc2O)CC1 | ? | -5% | ? | -3 | -4% | ?

Screens as filed in PubChem.
